The text below walks through data of article PMC8384837, “Expanding the binding specificity for RNA recognition by a PUF domain”.

Changes are numbered by the printed parent chain.

What all share (test): yeast three-hybrid, YBZ-1, SC-Leu-His + 0.5 mM 3-AT, 4 days
Settings in all cases: tags: N-Gal4 AD-HA kept; label: inside an RPR1-promoter hybrid RNA with tandem MS2 sites; ssRNA

One test concerns the target PUM1 PUF domain R3-LWI (Homo sapiens, UniProt Q14671 828-1176, C935L;R936W;Q939I). In outline:
(§1)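 The interaction score is the log change in variant frequency from input to selection. Scores were computed in log2 with a pseudocount of 1 for absent variants, using Illumina sequencing of PCR-amplified repeat regions. The input came from four days on SC-Leu and the selection from four days on SC-Leu-His + 0.5 mM 3-AT. The cells were strain YBZ-1 (LexA–MS2 coat fusion, HIS3 reporter) co-expressing Pumilio-1 PUF domain libraries and matching RNA elements from a centromeric plasmid.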

The target in another test is PUM1 PUF domain R3-SSD (Homo sapiens, UniProt Q14671 828-1176, C935S;R936S;Q939D). In outline: as §1
For the next test, the target named is PUM1 PUF domain R4-GYP (Homo sapiens, UniProt Q14671 828-1176, N971G;H972Y;Q975P). In outline: as §1
The next test has as its target T1, PUM1 PUF domain R6-FWS (Homo sapiens, UniProt Q14671 828-1176, N1043F;Y1044W;Q1047S).
T1 sequence: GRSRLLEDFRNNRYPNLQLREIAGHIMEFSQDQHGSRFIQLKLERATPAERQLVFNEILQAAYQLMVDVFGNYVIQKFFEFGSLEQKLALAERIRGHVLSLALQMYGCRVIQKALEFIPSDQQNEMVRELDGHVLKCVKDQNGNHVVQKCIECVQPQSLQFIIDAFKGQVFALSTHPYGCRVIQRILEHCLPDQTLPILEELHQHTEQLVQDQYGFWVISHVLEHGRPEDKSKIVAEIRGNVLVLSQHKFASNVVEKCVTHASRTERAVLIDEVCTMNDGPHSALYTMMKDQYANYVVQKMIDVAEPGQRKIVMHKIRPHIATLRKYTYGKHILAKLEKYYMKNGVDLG
Put shortly:
as §1

The target in a further test is T2, PUM1 PUF domain R6-LYA (Homo sapiens, UniProt Q14671 828-1176, N1043L;Q1047A).
T2 sequence: T1 sequence with F216L, W217Y, S220A
Put shortly:
as §1

The target in the next test is PUM1 PUF domain R1-RMS (Homo sapiens, UniProt Q14671 828-1176, S863R;R864M;Q867S). Put shortly: as §1
The next test has as its target PUM1 PUF domain R1-LKR (Homo sapiens, UniProt Q14671 828-1176, S863L;R864K;Q867R). In outline: as §1
The target of another test is PUM1 PUF domain R1-GPK (Homo sapiens, UniProt Q14671 828-1176, S863G;R864P;Q867K). Put shortly: as §1
The next test has as its target PUM1 PUF domain R1-KFV (Homo sapiens, UniProt Q14671 828-1176, S863K;R864F;Q867V). In outline:
as §1

The target in a further test is PUM1 PUF domain R8-RCR (Homo sapiens, UniProt Q14671 828-1176, N1122R;Y1123C;Q1126R). In outline:
as §1

A further test addresses PUM1 PUF domain R8-RYR (Homo sapiens, UniProt Q14671 828-1176, N1122R;Q1126R). Put shortly:
as §1

Another test has as its target PUM1 PUF domain R8-HFL (Homo sapiens, UniProt Q14671 828-1176, N1122H;Y1123F;Q1126L). In outline: as §1
In another test the target is PUM1 PUF domain R8-DYR (Homo sapiens, UniProt Q14671 828-1176, N1122D;Q1126R). Put shortly: as §1
In a further test the target is PUM1 PUF domain R8-KRH (Homo sapiens, UniProt Q14671 828-1176, N1122K;Y1123R;Q1126H). In outline:
as §1

As to “GGCUAGAACUAGUGGAUCCCCCGGCGCCCGGCGGCUCGAGCCCGGGUAAGUGUAAGUAGUCUGCAUGCCGCCGGGCGCCAUGCCUGCAGGUCGACUCUAGAAAACAUG”, the binding signal was 3.8 log2 enrichment (interaction score) with PUM1 PUF domain R3-LWI and 2.19 log2 enrichment (interaction score) in the test with PUM1 PUF domain R3-SSD.
Turning to “GGCUAGAACUAGUGGAUCCCCCGGCGCCCGGCGGCUCGAGCCCGGGUAAGUGUACAUAGUCUGCAUGCCGCCGGGCGCCAUGCCUGCAGGUCGACUCUAGAAAACAUG”, the binding signal with PUM1 PUF domain R4-GYP is 5.39 log2 enrichment (interaction score).
For the sequence “GGCUAGAACUAGUGGAUCCCCCGGCGCCCGGCGGCUCGAGCCCGGGUAAGUGAAAAUAGUCUGCAUGCCGCCGGGCGCCAUGCCUGCAGGUCGACUCUAGAAAACAUG”, the binding signal with PUM1 PUF domain R6-FWS is 4.06 log2 enrichment (interaction score); with PUM1 PUF domain R6-LYA, 1.91 log2 enrichment (interaction score).
Regarding “GGCUAGAACUAGUGGAUCCCCCGGCGCCCGGCGGCUCGAGCCCGGGUAAGUGUAAAUUGUCUGCAUGCCGCCGGGCGCCAUGCCUGCAGGUCGACUCUAGAAAACAUG”, the binding signal in the test with PUM1 PUF domain R1-RMS was 2.07 log2 enrichment (interaction score); with PUM1 PUF domain R1-LKR, 2.22 log2 enrichment (interaction score); with PUM1 PUF domain R1-GPK, 2.87 log2 enrichment (interaction score); with PUM1 PUF domain R1-KFV it was 3.92 log2 enrichment (interaction score).
In the case of “GGCUAGAACUAGUGGAUCCCCCGGCGCCCGGCGGCUCGAGCCCGGGUAAGCGUAAAUAGUCUGCAUGCCGCCGGGCGCCAUGCCUGCAGGUCGACUCUAGAAAACAUG”, the binding signal is 3.19 log2 enrichment (interaction score) in the test with PUM1 PUF domain R8-RCR; 7.21 log2 enrichment (interaction score) in the test with PUM1 PUF domain R8-RYR; 2.79 log2 enrichment (interaction score) with PUM1 PUF domain R8-HFL; 3.04 log2 enrichment (interaction score) with PUM1 PUF domain R8-DYR; 2.93 log2 enrichment (interaction score) with PUM1 PUF domain R8-KRH.
